Source: PubChem BioAssay
Most compounds without a hit are left out; they make up all but 2.8% or so of the library.
DRD3 antagonist – qHTS of D3 Dopamine Receptor Antagonist: qHTS | D(3) dopamine receptor (Homo sapiens), P35462 | D3R cells, DiscoveRx beta-arrestin luminescence, antagonist mode; hits give low values | max response, negative = inhibition, % | 2.5% of 360,000 active; in the data active = max response below about -50%; inconclusive = no clear call, values can overlap the other calls; note: % is set by controls: 0 for no effect and ±100 for the full control effect
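Cells plated overnight at 1500 cells/well, then exposed to library compounds with dopamine controls for 90 minutes at 37 degrees C. DiscoveRx reagent added for 30–60 minutes at room temperature; luminescence read, quantitative HTS format.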
PTHR1 agonist – qHTS for PTHR1 Agonists: Primary Screen; Parathyroid hormone/parathyroid hormone-related peptide receptor (Homo sapiens), Q03431; AID 743266, 2014; Potency, µM (titrated, usually from 115 µM), for inactives: at the top dose activation, actives largely listed as activators; HEK293 GP2 PTHR1 cells, GloSensor cAMP luminescence, 1 h; 0.075% of 410,000 active; note: potency is the fitted concentration of half-maximal effect; nearly all actives have a fitted effect of over 55% in size
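HEK-293-derived GP2 cells expressing PTHR1 and a GloSensor cAMP reporter, 3,000/well, plated overnight, given luciferin plus IBMX (each 0.5 mM as added) for 1 h at 37 °C, then compound for 1 h at 37 °C. Luminescence was read after 15 min at room temperature.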
a7 integrin act – qHTS for Activators of Integrin-Mediated Alleviation for Muscular Dystrophy; alpha7betagal myoblasts, beta-gal FDG fluorescence, 48 h; Potency, µM (top dose mostly 38.3 µM), for the others: top-dose activation, most hits filed as activators; 0.064% of 350,000 active;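 note: potency is the fitted concentration of half-maximal effect; 100% = response of the positive control SU9516; nearly all actives have a fitted effect of over 60% in size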
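alpha7betagal+/- myoblasts (passage 13, 250/well) treated 48 h at 37C with compounds at 1:260 dilution of DMSO stock. Lysed, then beta-galactosidase activity read as FDG fluorescence (ex 480/em 540) after 30 min, with pre-read for autofluorescence.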
CBFb RUNX1 block – qHTS Assay for Compounds Blocking the Interaction Between CBF-beta and RUNX1 for the Treatment of Acute Myeloid Leukemia. AlphaScreen CBFb-His/RUNX1-biotin binding, biochemical. Potency, µM (top dose mostly 59.8 µM), for inactives: at the highest dose activity, negative = inhibition, most hits filed as inhibitors. Runt-related transcription factor 1 (Homo sapiens) + Core-binding factor subunit beta …. 230,000 tested, under 10 active; note: % of control where 0% means no effect
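AlphaScreen binding: CBFb-His and RUNX1-biotin (30 nM each) preincubated 20 min, compound added for 15 min, then nickel and streptavidin beads for 90 min, all at room temperature. Disruption of the interaction by any mechanism counts as activity.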
MBNL1-CUG inh – qHTS Assay for Inhibitors of MBNL1-poly(CUG) RNA binding | Muscleblind-like protein 1 (Homo sapiens), Q9NR56 | TR-FRET MBNL1-His/biotin-(CUG)12 binding, 665/545 ratio | Potency, µM (titrated, usually from 57.5 µM), inactives show top-dose activity change, negative = inhibition, hits mostly inhibitors | 0.036% of 280,000 active | AID 2675, 2010; active = well fitted inhibition curve with a large enough effect in the signal ratio, with a control signal flat, not every such curve was filed as active; inconclusive = small, poorly fitted or top-dose-only effect, or effect the other way, or a change in a side signal; inactive = no such curve, though single readings can be large or run the other way; the % refers to the signal ratio; note: potency is the fitted concentration of half-maximal effect; % is set by controls: 0 for no effect and ±100 for the full control effect
Target sequence (Q9NR56 whole entry, looked up): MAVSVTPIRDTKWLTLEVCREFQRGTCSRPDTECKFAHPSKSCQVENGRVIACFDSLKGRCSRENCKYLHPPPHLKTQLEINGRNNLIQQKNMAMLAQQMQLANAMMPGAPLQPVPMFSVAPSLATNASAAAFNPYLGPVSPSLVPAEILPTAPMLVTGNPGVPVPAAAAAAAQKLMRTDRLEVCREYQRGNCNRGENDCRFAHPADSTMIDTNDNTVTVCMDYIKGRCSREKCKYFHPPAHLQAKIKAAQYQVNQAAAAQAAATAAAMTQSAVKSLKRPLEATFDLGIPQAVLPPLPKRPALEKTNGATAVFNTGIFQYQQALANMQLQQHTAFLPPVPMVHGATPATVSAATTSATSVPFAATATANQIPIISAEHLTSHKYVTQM
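TR-FRET readout: Ex 340 nm, 665/545 nm emission ratio, normalized to buffer-only (basal) and MBNL1-(CUG)12 controls. Complex of MBNL1-His with Biotin-(CUG)12, compounds 92 nM–58 uM, incubated 60 min at room temperature.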
D3 ag – qHTS of D3 Dopamine Receptor Agonist: qHTS. max activation, %. 0.58% of 410,000 active. D(3) dopamine receptor (Homo sapiens), P35462. D3R DiscoveRx beta-arrestin cells, luminescence, 90 min. AID 652048, 2013; in the data active = max activation above about 30%; note: 0% is about no effect
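Agonist mode: compounds and dopamine controls were applied to plated cells for 90 min at 37 degrees C after an overnight attachment at 1500 cells/well. Luminescent read-out followed 30 - 60 minutes at room temperature with DiscoveRx detection reagent.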
The depositor's hits bear a star; i = inactive; ? = inconclusive; · = not tested or not shown; [ ] = another dose, or the depositor's remark. Unless noted, calls come from the whole dose curve; as a rule, active = well fitted curve in the direction sought with a large enough effect; inconclusive = small, poorly fitted or top-dose-only effect, or another doubt; inactive = no such curve, though single readings can be large; an effect the other way counts as inactive or inconclusive.

SMILES	DRD3 antagonist	PTHR1 agonist	a7 integrin act	CBFb RUNX1 block	MBNL1-CUG inh	D3 ag
Cc1cccc(-c2n[nH]c(=S)n2/N=C/C=C/c2ccco2)c1	-98*	i	-34%	-24%	6%	-10
COc1ccc(N2CCN(C(=O)c3cc(-c4ccc(C)c(F)c4)on3)CC2)cc1	·	-43%	·	·	·	2
Cc1ccc(-c2nn(-c3ccccc3)cc2/C=N/NC(=O)c2ccc(Br)o2)cc1	1	-17%	26%	0%	-3%	39*
O=C(Nc1ccc(Nc2ccccc2)cc1)c1ccc(Cl)cc1[N+](=O)[O-]	-66*	?	15%	·	·	-15
C(=C\c1ccccc1)/CN1CCN(C(c2ccccc2)c2nnnn2Cc2ccccc2)CC1 (stereo not drawn)	-71*	-5%	·	·	·	-18
COc1ccc(S(=O)(=O)N2CCCCC2)cc1NC(=O)CCNC(=O)c1ccco1	20	-2%	-6%	·	·	7
COc1ccc(NC(=O)/C(Cl)=C(/Cl)S(=O)Cc2ccccc2Cl)cn1 (stereo not drawn)	-96*	-54%	-70%	-13%	·	-18
O=C(N/N=C/c1cc(Br)ccc1O)C(=O)Nc1ccccc1OC(F)(F)C(F)F	14	-16%[57.5 µM]	-18%	1%	1%	49*
C=CCN1[C@@H](Cc2ccccc2)COCCS1(=O)=O	-50*	20%	10%	·	·	-25
CCC(C)NCCOCCOc1ccc(Cl)c(C)c1C (stereo not drawn)	-64*	i	-50%	3%	-19%	-13
COc1ccc(NC(=O)CSc2nnnn2C2CC2)cc1S(=O)(=O)N1CCOCC1	9	i	11%	·	·	5
COc1cccc(/C=N/NC(=O)C[n+]2ccccc2)c1OC	?	i	15%	-15%	7%	-9
O=C1C2CCCCN2C(=O)N1CCCCN1CCN(c2cccc(Br)c2)CC1 (stereo not drawn)	-80*	-92%	10%	·	5%	-4
COc1ccc2[nH]c(=O)c(CN(c3ccccc3OC)S(=O)(=O)c3ccccc3)cc2c1	51	i	-13%	·	?	-4
O=C(Nc1ccc2oc(-c3cccc4c(Br)cccc34)nc2c1)c1ccc(F)cc1	·	i	·	·	·	3
Cc1cccc(-c2cc(=O)c(C(=O)O)cn2-c2ccc(F)cc2F)c1	-79*	-26%	6%	8%	-1%	0
COc1cc(NC(=O)c2cc(OC)c(OC)c(OC)c2)c2ncccc2c1	82	-9%	-21%	·	·	17
Nc1nc2ncccn2c1-c1ccc(F)cc1	2	i	·	·	·	2
COc1cc(OC)cc(C(=O)NC(=S)Nc2ccc(Cl)c(C(=O)O)c2)c1	-21	-5%[57.5 µM]	3%	6%	0%	-13
CCCCn1c(SCC(=O)N2CCN(c3ccccc3)CC2)nc2ccsc2c1=O	0	i	-35%	-7%	-5%	35*
Nc1nc2ccc(N3CCOCC3)cc2s1	-76*	-20%	7%	1%	-16%	-9
COc1ccc(C(CNC(=O)C(C)Oc2ccc(Br)cc2)N2CCCCC2)cc1 (stereo not drawn)	-92*	24%	-16%	·	·	-18
O=C1C2CC3CC1CC(O)(C3)C2	·	·	·	·	·	4
CCCCNCC#CCOc1cc(C)ccc1C(C)C	-52*	-15%	-5%	-2%	-1%	0
C=CCn1c(SCC(=O)Nc2sccc2C(N)=O)nc2sc(C)c(C)c2c1=O	10	-4%[57.5 µM]	-44%	-12%	?	41*
SMILES	DRD3 antagonist	PTHR1 agonist	a7 integrin act	CBFb RUNX1 block	MBNL1-CUG inh	D3 ag
CCOC(=O)c1c(C)cc(O)cc1O	10	-25%	0%	13%	·	38*
COc1ccc(/C=C/C(=O)NC2CCN(Cc3ccccc3)CC2)cc1OC	8	i	-7%	·	17%	-14
N#C/C(=C/c1ccc(N2CCOCC2)o1)c1ccc(Cl)cc1	-105*	i	-73%	-16%	28%	-17
O=[N+]([O-])c1ccc(O)c(C=NN2CCCCC2)c1	-76*	-14%	-1%	·	·	-22
COC(=O)[C@H]1CC2(CC=C(C)C)C(=O)[C@@](CC=C(C)C)(C(=O)C(C(=O)c3ccccc3)=C2OC)C1(C)C (tested in a mixture with another compound)	·	·	·	21%	·	·
COc1ccc2cc([C@@H](C)C(=O)O)ccc2c1	-28	i	·	·	·	-13
O=C(c1ccc(Cl)cc1)c1ccc(CN2C(=O)c3ccccc3C2=O)o1	-64*	-87%	9%	3%	5%	-5
O=C(Nc1ncccn1)c1ccc(Cl)c([N+](=O)[O-])c1	-1	50µM*	-40%	·	?	11
Cc1sc2nc(C3CC3)nc(SCC(=O)N3c4ccccc4CC3C)c2c1C (stereo not drawn)	54	i	-10%	-1%	14%	42*
CC(C)CC1Nc2ncnc(N3CCN(c4ccccc4)CC3)c2N(Cc2ccc(Br)cc2)C1=O (stereo not drawn)	0	i	27%	·	·	0
CCOC(=O)c1cnc2cc(F)c(F)cc2c1N1CCOCC1	7	-9%	9%	·	-4%	2
O=C(NCc1cc(Cl)cc(Cl)c1)c1csc(COCCO)n1	?	13%	·	·	·	4
Oc1ccc(Cl)cc1/C=C/c1ccc2cccc(O)c2n1	?	-7%	-66%	-3%	12%	1
COc1ccccc1C(=O)NCCCNC(=O)c1ccccn1	-24	-2%	40%	·	-1%	-8
CCC(C(=O)NCc1ccccc1)n1nc(C)c2sc3ccccc3c2c1=O (stereo not drawn)	·	-15%	·	·	·	-11
Cc1ccc(OCC(=O)OC2CCCN(C)C2)cc1 (stereo not drawn)	-4	i	?	1%	-3%	1
CN1CCc2c(sc(/N=C/c3c[nH]c4ccccc34)c2C#N)C1	?	-7%	6%	-1%	11%	-8
CCc1nc2c(OCc3cccc(Cl)c3)cccn2c1N(C)C(C)=O	6	-24%	·	·	·	-10
O=C1C=C(NCc2ccccc2)CCC1	11	i	1%	-1%	-7%	10
CCOC(=O)C1=NN(C(C)=O)C2C(=O)N(CC)C(=O)C12 (stereo not drawn)	-13	-16%	?	13%	-2%	-6
Clc1ccccc1-c1ccc(CN2CCN(c3ccccc3)CC2)o1	-67*	6%[57.5 µM]	-1%	-5%	1%	2
